SMILES strings stand for the structures. Unmarked numbers belong to inactive results. Calls of active or inactive are those of the source.

The target of the experiment is Luciferin 4-monooxygenase (Photinus pyralis) (UniProt P08659). Description: inhibition of purified Photinus pyralis luciferase – biochemical, luminescence, purified enzyme, 2006 set, primary screen (AID 1141).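 Further: cell-free assay with purified firefly luciferase at 100 ng per well in PBS; test concentration not given here.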 As to conditions: purified firefly luciferase, SteadyGlo luminescence, 30 min; higher = more signal, called active from +8 up or from −8 down.
Sequence of Luciferin 4-monooxygenase (Photinus pyralis) (P08659 whole entry, looked up): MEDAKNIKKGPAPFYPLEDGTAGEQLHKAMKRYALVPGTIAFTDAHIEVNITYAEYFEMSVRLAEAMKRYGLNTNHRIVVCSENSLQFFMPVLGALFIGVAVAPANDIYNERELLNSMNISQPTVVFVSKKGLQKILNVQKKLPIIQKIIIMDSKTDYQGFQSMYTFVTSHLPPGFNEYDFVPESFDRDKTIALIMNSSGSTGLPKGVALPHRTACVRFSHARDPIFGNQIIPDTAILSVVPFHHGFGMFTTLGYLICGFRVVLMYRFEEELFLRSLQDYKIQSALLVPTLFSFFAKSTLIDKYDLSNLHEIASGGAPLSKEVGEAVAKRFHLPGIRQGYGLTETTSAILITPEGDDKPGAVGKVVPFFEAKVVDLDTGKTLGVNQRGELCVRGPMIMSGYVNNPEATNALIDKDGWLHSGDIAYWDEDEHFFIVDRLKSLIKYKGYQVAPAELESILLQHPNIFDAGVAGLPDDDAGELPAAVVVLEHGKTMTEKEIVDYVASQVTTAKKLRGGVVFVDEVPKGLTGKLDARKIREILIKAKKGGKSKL
For the molecule `COc1ccc(C(O)C2C=CC3C(=O)N(c4ccccc4)C(=O)C3N2Nc2ccc(C#N)cc2)cc1OCc1ccccc1` (stereo not given), the z-score was 0.188.

As for `CC(C)NC(=O)[C@@]1(c2ccc([N+](=O)[O-])cc2)CC(=O)N(CC23CC4CC(CC(C4)C2)C3)[C@@H]1c1ccc(CO)cc1`, the z-score is 0.346.

For the molecule `CC1=C([C@H](O)CCc2ccccc2)[C@H](CO)n2c(=O)n(-c3ccccc3)c(=O)n2C1`, the z-score is -0.728.

Turning to `O=C(NC1CC1)[C@@H]1c2ccccc2C(=O)N(Cc2cc(C(F)(F)F)cc(C(F)(F)F)c2)[C@H]1c1ccc(CO)cc1`, the z-score was -0.423.

As to `COC(=O)[C@@]1(Cc2ccccc2)N=C(c2ccc(OCCCO)cc2)O[C@H]1c1ccccc1CN=[N+]=[N-]`, the z-score was -2.05.

Regarding `O=C1c2ccccc2[C@@]2(Cc3ccccc3N(Cc3ccccc3)C2=O)[C@H](c2ccc(CO)cc2)N1Cc1ccccc1Cl`, the z-score was 1.3.

Consider `CC(C)C[C@H]1NC(=O)C([C@@H](C)OCc2ccccc2)NC(=O)[C@@]23C(=O)N[C@@H](Cc4ccccc4)C2[C@H](C)[C@@]2(C)O[C@H]2C3/C=C/C/C=C\CNC1=O` (stereo not given in full), for which the z-score is -0.53.

`CC(C)=CCCC(C)=CC(O)C1C=CC2C(=O)NC(=O)C2N1Nc1ccc(Cl)cc1Cl` (stereo not given): the z-score was -0.889.

In the case of `CCCCC(=C=CC[C@H](O)c1ccc(CO)o1)CCO`, the z-score is -0.783.

For the molecule `CCOC(=O)C1=CC[C@@H](c2ccccc2)N(S(=O)(=O)c2ccc(C)cc2)[C@H]1c1ccccc1I`, the z-score is 1.55.

`[N-]=[N+]=Nc1ccccc1[C@@H]1OC(c2ccc(OCCCO)cc2)=N[C@]1(CCS(=O)(=O)c1ccccc1)C(=O)NCC(O)CO` (stereo not given in full): the z-score was -9.87 (active).

Regarding `N#Cc1ccc(NN2C(C(O)C3CC=CCC3)C=CC3C(=O)N(c4ccccc4)C(=O)C32)cc1` (stereo not given), the z-score is -0.852.

Regarding `CC(C)C[C@@H]1NC(=O)[C@@]23C(=O)N[C@@H](Cc4ccccc4)C2[C@H](C)[C@@]2(C)O[C@H]2C3/C=C/C/C=C\CNC(=O)CNC1=O` (stereo not given in full), the z-score is -0.321.

Regarding `COc1ccc([Si](C)(C)[C@H]2[C@H](CC(=O)N3CCC[C@H]3CO)O[C@@]3(C(=O)N(Cc4ccc(N5CCCCC5=O)cc4)c4ccccc43)[C@@H]2C)cc1`, the z-score is 0.627.

Take `C=CCC(OC(C)=O)[C@@H]1[C@@H](N(Cc2cccc3ccccc23)C(=O)Cc2ccc(OC)cc2)c2cc(OCCCO)ccc2N1C(=O)c1ccc2ccccc2c1` (stereo not given in full): the z-score is 0.851.

`NC(=O)NCC#Cc1ccc2c(c1)[C@]1(C(=O)N2)[C@H](c2ccc(OCCO)cc2)N2[C@H](c3ccccc3)[C@H](c3ccccc3)OC(=O)[C@H]2[C@@H]1C(=O)O`: the z-score is -1.6.

With `O=C1O[C@H](c2ccccc2)[C@H](c2ccccc2)N2[C@H]1[C@@H](C(=O)N1CCN(c3ncccn3)CC1)[C@]1(C(=O)Nc3ccc(C#CCCO)cc31)[C@H]2c1ccc(O)cc1`, the z-score is -0.538.

`C=C(CCCC)/C(=C/C[C@H](OC(=O)c1ccncc1)c1cccc(OCCO)c1)c1cnc2ccccc2c1`: the z-score is -0.78.

Turning to `O=C(N1CCOCC1)[C@@]1(Cc2ccccc2)COC(c2ccc(OCCCO)cc2)=N1`, the z-score is -0.276.

`C=CCC(OC(C)=O)[C@@H]1[C@@H](N(Cc2ccc(-c3cccc(C(F)(F)F)c3)o2)C(=O)c2ccc(-c3ccccc3)cc2)c2cc(OCCCO)ccc2N1C(=O)c1ccc2ccccc2c1` (stereo not given in full): the z-score was 0.85.

As for `[N-]=[N+]=NCc1ccccc1[C@@H]1OC(c2ccc(OCCCO)cc2)=N[C@]1(Cc1ccccc1N=[N+]=[N-])C(=O)NCC(O)CO` (stereo not given in full), the z-score was -2.1.

Consider `CCCNC(=O)[C@@]1(c2ccc([N+](=O)[O-])cc2)CC(=O)N(C(C)C)[C@@H]1c1ccc(CO)cc1`, for which the z-score was -0.113.

Take `CC(C)N1C(=O)C[C@@](C(=O)NCCN2CCOCC2)(c2ccc([N+](=O)[O-])cc2)[C@H]1c1ccc(CO)cc1`: the z-score is 1.42.

`CCCC[C@H]1OB(O)C[C@H]2C1=C(COc1ccccc1)C[C@H]1C(=O)C=CC(=O)[C@H]12`: the z-score was -2.36.

In the case of `CC(C)[Si](C#CCCc1ccccc1)(O[C@H](c1ccccc1)c1cn(Cc2ccccc2)nn1)C(C)C`, the z-score was 0.898.
